Most compounds without a hit are left out; they make up all but 11% or so of the library.
G9a inh – blocks human histone lysine methyltransferase G9a; Potency, µM (titrated, usually from 102 µM), inactives show at the highest dose activity, negative = inhibition, hits mostly inhibitors; actives 8.8% (n = 350,000); G9a H3K9 monomethylation, AlphaScreen, 2 h; further: on the % scale 0 is the no-effect control and ±100 the full control effect; nearly all actives have a fitted effect of over 75% in size
Target sequence (Q96KQ7 913-1193 limits assumed): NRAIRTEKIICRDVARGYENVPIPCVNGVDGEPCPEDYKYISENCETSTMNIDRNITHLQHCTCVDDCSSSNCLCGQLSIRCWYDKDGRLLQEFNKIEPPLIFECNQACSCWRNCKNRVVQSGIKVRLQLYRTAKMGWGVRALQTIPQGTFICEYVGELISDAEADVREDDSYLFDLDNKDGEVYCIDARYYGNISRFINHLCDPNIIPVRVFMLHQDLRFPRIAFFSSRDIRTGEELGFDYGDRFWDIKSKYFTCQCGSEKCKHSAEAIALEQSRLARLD
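AlphaScreen read-out: biotin-H3K9 peptide (500 nM) methylation by 20 nM enzyme with 20 uM SAM, 2 h at room temperature after 15 min compound preincubation; anti-monomethyl H3K9 antibody plus donor/acceptor beads, 10 min dark.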
BAZ2B block – inhibitors of human BAZ2B bromodomain. Potency, µM (highest dose often 114 µM), without a hit: at the top dose activity change, negative = inhibition, usual class: inhibitors. AlphaScreen BAZ2B-H3K14Ac peptide displacement. actives 4.4% (n = 360,000). AID 504333; further: on the % scale 0 is the no-effect control and ±100 the full control effect; nearly all actives have a fitted effect of over 60% in size
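In this displacement format the biotinylated H3(5-23) peptide acetylated at Lys14 serves as ligand at 50 nM, with BAZ2B at 50 nM in PBS pH 7.4 containing 0.01% Tween-20. Donor and acceptor beads are 10 ug/mL final.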
JMJD2A Tudor – JMJD2A Tudor domain (human) inhibition | O75164 | Potency, µM (highest dose often 114 µM), for the others: at the top dose activity change, negative = inhibition, most hits filed as inhibitors | actives 4.4% (n = 390,000) | AlphaScreen JMJD2A-Tudor / H3K4me3 peptide binding; further: on the % scale 0 is the no-effect control and ±100 the full control effect; nearly all actives have a fitted effect of over 50% in size
HP1b chromo inh – blocks HP1-beta chromodomain binding to methylated histone tails; P83916; AlphaScreen HP1-beta / biotin-H3K9me3 peptide binding; Potency, µM (top dose mostly 114 µM), for the others: at the top dose activity change, negative = inhibition, usual class: inhibitors; actives 0.56% (n = 390,000); AID 540317; further: nearly all actives have a fitted effect of over 70% in size
Target sequence (P83916 whole entry, looked up): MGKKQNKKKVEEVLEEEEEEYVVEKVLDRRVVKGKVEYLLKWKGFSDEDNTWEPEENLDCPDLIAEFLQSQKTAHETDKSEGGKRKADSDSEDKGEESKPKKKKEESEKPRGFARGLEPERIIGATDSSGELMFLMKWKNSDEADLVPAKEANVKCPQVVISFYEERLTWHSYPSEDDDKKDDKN
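Compound inhibition of the preformed complex between 50 nM HP1-beta and 50 nM biotinylated H3K9me3 peptide was read by AlphaScreen. Buffer was PBS pH 7.4 with 0.01% Tween-20. Incubations ran 30 min at room temperature, with 10 ug/mL donor/acceptor beads.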
L3MBTL1 inh – inhibitors of human L3MBTL1; actives 0.66% (n = 230,000); Potency, µM (doses to about 57.1 µM), inactives show at the top dose activity, negative = inhibition, most hits filed as inhibitors; Q9Y468; AlphaScreen L3MBTL1–H3K9me1 peptide binding; further: on the % scale 0 is the no-effect control and ±100 the full control effect; nearly all actives have a fitted effect of over 60% in size
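Read-out is AlphaScreen signal from streptavidin donor and nickel chelate acceptor beads (10 ug/mL final each) bridging L3MBTL1 (50 nM) and biotinylated K9-monomethylated H3(1-15) peptide (75 nM), after 30 min compound exposure at room temperature.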
Numbers without * were called inactive; u = inconclusive; x = no result given; ! = not active in a repeat; [ ] = another dose, or the depositor's remark. The call rests on the fitted dose curve; in most records, active means well fitted inhibition curve with a large enough effect; inconclusive means small, poorly fitted or top-dose-only effect; inactive means no such curve, though single readings can be large or run the other way. Potency means the concentration at half of the fitted maximal effect.

SMILES | G9a inh | BAZ2B block | JMJD2A Tudor | HP1b chromo inh | L3MBTL1 inh
Cc1[nH]n(-c2ccccc2)c(=O)c1/C=N/NC(=O)c1cccc(F)c1 | 25µM* | 79µM* | 79µM* | 45% | x
O=C(CCc1nc2ccccc2c(=O)[nH]1)OCC(=O)N1CCc2ccccc21 | 1% | -16% | -1% | 23% | x
CN(C)C(=O)c1ccc(-c2ccc3ncnc(N4CCOCC4)c3c2)cc1 | -19%[0.501 µM] | x | x | x | x
Cc1cccc(OCC(=O)NNC(=O)CCCCC(=O)NNC(=O)COc2cccc(C)c2)c1 | -2% | 3% | 1% | 37% | x
COc1cccc(CN(Cc2cccnc2)S(=O)(=O)c2ccc(-n3cnnn3)c(C)c2)c1 | u | 79µM* | 89µM* | 12% | -5%
O=C(c1cccc(Cl)c1)N1CCC(=O)N([C@H](COCc2cccc(Cl)c2)Cc2ccccc2)CC1 | 12%[59 µM] | x | x | x | x
Cc1ccc(OCC(=O)NC2=NCCS2)cc1 | x | -6% | -17% | u | 1%
C[n+]1cc(C(O)(c2ccccc2)c2ccccc2)n2ccccc21 | x | x | -8% | x | x
COc1ccc2cc3cc(C(=O)N4CCN(c5ccccc5F)CC4)oc3nc2c1 | -19%[59 µM] | x | -29% | 18% | x
O=C(COc1ccc([N+](=O)[O-])cc1)NNC(=S)NC(=O)c1ccc(Br)cc1 | 2.8µM* | 2% | 50µM* | u | 44%
COc1ccccc1C1NC(=O)c2n[nH]c(-c3cccs3)c21 (centres undefined) | 5%[59 µM] | x | -28% | 8% | x
N=C(N)SCCc1cnc[nH]1 | 7.5µM* | -32% | -21% | 14% | -1%
CC1Cc2cc(/C(O)=C3/C(=O)C(=O)N(CCCn4ccnc4)C3c3cccnc3)ccc2O1 (centres undefined) | 50µM* | u | 14µM* | 8% | 7%
CCNC(=O)CC1C(=O)N(c2ccc(C)cc2)C(=O)N1Cc1ccc(C)cc1 (centres undefined) | -6%[59 µM] | -4% | -7% | 6% | x
O=C(CC1SC(=O)N(c2ccccc2)C1=O)Nc1ccc(Cl)cc1 (centres undefined) | 45µM* | -36% | -23% | 10% | -2%
COc1cccc(N2CCN(C(=O)c3ccc4c(Cl)c5c(nc4c3)CCCC5)CC2)c1 | u | u | u | 1% | x
O=C(CNCc1ccco1)Nc1cc(S(=O)(=O)N2CCOCC2)ccc1N1CCOCC1 | x | x | 18µM* | u | -1%
CCCCN1C(=O)/C(=C2\SC(N3CCCCC3)=NC2=O)c2ccccc21 | 16µM* | -84% | 56µM* | 16µM* | u
O=C(Nc1ccc(OCc2cc(=O)n3ccccc3n2)cc1)c1ccccc1Cl | -22%[59 µM] | 6% | -36% | 22%[57 µM] | x
COc1ccc(-c2cn3nc(N4CCCC(C(=O)NCc5ccc(Cl)cc5)C4)sc3n2)cc1 (centres undefined) | -36%[59 µM] | 0% | -20% | 15% | x
COc1cc(CN(C(=O)COc2ccc(Br)cc2)c2ccccn2)cc(OC)c1OC | -8%[59 µM] | -9% | -5% | 34% | x
COc1ccc(/C(O)=C2/C(=O)C(=O)N(CCN3CCOCC3)C2c2ccc(C)cc2)cc1 (centres undefined) | 45µM* | -20%[57.1 µM] | -22% | 33% | 0%
CC(=O)Oc1ccc2nonc2c1OC(C)=O | x | x | u | 20µM* | x
COc1ccc(C2/C(=C(\O)c3ccc4c(c3)CC(C)O4)C(=O)C(=O)N2Cc2cccnc2)c(OC)c1 (centres undefined) | 71µM* | -13% | -21% | 13% | x
O=c1ccc2cc(S(=O)(=O)N3CCN(c4ccccc4F)CC3)ccc2o1 | -12% | 5% | -7% | 14% | x
C=CCOc1ccc(C2/C(=C(\O)c3ccc4c(c3)OCCO4)C(=O)C(=O)N2CCCN2CCOCC2)cc1 (centres undefined) | 50µM* | -24%[57.1 µM] | -14% | 13% | x
COc1ccc(OCC(=O)NC(=S)N2CCCc3ccccc32)cc1 | u | 50µM* | 56µM* | -26% | x
COc1cccc(Nc2nc(N)c([N+](=O)[O-])c(NCc3ccccc3)n2)c1 | 45µM* | u | u | u | u
O=C(O)c1cc(-c2cc(C(=O)O)c3ccccc3n2)nc2ccccc12 | 8% | 3% | x | x | x

Source: PubChem
